# Calls of active or inactive are those of the source. How the calls were made is not given here.
# Molecular target: Pantothenate synthetase (Mycobacterium tuberculosis (strain ATCC 25618 / H37Rv)) (UniProt P9WIL5)
# Assay: Coupled enzyme confirmation of inhibitors against recombinant Mtb PanC (AID 375);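 further: 0% = full reaction with vehicle and 100% = no enzyme background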
# Conditions: coupled enzyme assay; at 10 µM, active compounds read high
# Pantothenate synthetase (Mycobacterium tuberculosis (strain ATCC 25618 / H37Rv)), sequence (P9WIL5 whole entry, looked up): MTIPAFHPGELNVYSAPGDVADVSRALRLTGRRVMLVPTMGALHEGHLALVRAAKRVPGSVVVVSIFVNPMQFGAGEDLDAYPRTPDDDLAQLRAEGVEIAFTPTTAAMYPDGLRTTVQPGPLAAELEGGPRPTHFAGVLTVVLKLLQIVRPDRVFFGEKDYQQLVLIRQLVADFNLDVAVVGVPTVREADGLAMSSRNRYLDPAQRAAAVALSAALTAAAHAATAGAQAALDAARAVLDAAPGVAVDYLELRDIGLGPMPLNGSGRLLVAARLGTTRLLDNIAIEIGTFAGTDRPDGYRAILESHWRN
row,Structure (SMILES),inhibition
1,COc1cccc(Nc2nc(=O)[nH]nc2C)c1,8% (inactive)
2,N#Cc1nc(COc2ccccc2)oc1NCCCn1ccnc1,0% (inactive)
3,CCOC(=O)c1c(C(F)(F)C(F)(F)C(F)(F)C(F)(F)F)n[nH]c1C,8% (inactive)
4,CCOC(=O)N1CCN(C(=O)CCc2c(C)nc3c(c(C)nn3-c3ccc(C)c(C)c3)c2C)CC1,0% (inactive)
5,COc1ccc(C2c3c(oc4ccccc4c3=O)C(=O)N2Cc2ccncc2)cc1OC (stereo not given),6% (inactive)
6,O=C1CNCc2[nH]c3ccccc3c2N1c1ccccc1,0% (inactive)
7,O=C(c1ccc(S(=O)(=O)N2CCOCC2)cc1)N(c1ccc(F)cc1)C1C=CS(=O)(=O)C1 (stereo not given),0% (inactive)
8,Cc1cc(-c2nc3ncccc3o2)ccc1N,0% (inactive)
9,COc1ccc(Br)cc1CNC(=O)CCc1nc(-c2ccc(C)cc2)no1,4% (inactive)
10,COc1ccc(C)cc1S(=O)(=O)N1CCN(S(=O)(=O)c2cc(C)ccc2OC)CC1,5% (inactive)
11,O=C(Cc1nc2ccccc2s1)c1ccc(O)cc1O,8% (inactive)
12,CCOC(=O)c1[nH]c2ccc(OC)cc2c1NC(=O)CCN1CCC(C)CC1,0% (inactive)
13,CCOC(=O)c1cnn(-c2cc(C)c3cc(C)cc(C)c3n2)c1N,0% (inactive)
14,CCCc1cc(=O)n2[nH]cnc2n1,0% (inactive)
15,Cn1c(C(=O)OCC(=O)NCC2CCCO2)cc2sccc21 (stereo not given),2% (inactive)
16,COc1ccc(OC)c(C2C(C(=O)Nc3ccc(F)cc3)=C(C)Nc3nc(CCCO)nn32)c1 (stereo not given),5% (inactive)
17,CN1CCN(c2nc3c(c(=O)[nH]c(=O)n3C)n2CCSc2nc3ccccc3s2)CC1,8% (inactive)
18,COc1ccccc1N1CCN(C(=O)c2ccc3nc(-c4ccco4)c(-c4ccco4)nc3c2)CC1,9% (inactive)
19,Cc1nc2ccccc2cc1C(=O)NCc1ccco1,0% (inactive)
20,O=C(c1ccc(S(=O)(=O)N2CCOCC2)cc1)N1CCc2ccccc2C1,0% (inactive)

row,Structure (SMILES),inhibition
1,COc1ccc(-c2nc(N)nc(C)c2Oc2ccccc2Br)c(O)c1,0% (inactive)
2,Cc1ccn2cc(CCNC(=O)CC(C)(C)C)nc2c1,0% (inactive)
3,CCn1cc(C(=O)N2CCOCC2)c(=O)c2cc(S(=O)(=O)N(C)C3CCCCC3)ccc21,0% (inactive)
4,Oc1c(I)cc(Cl)c2cccnc12,4% (inactive)
5,COc1cc(NS(=O)(=O)c2ccc(N)cc2)ncn1,0% (inactive)
6,O=C(CSc1nnnn1C1CCCC1)Nc1cccc(NC(=O)c2ccco2)c1,5% (inactive)
7,CC1NC2(C(=O)N(Cc3ccccc3)c3ccccc32)C2C(=O)N(c3ccccc3)C(=O)C12 (stereo not given),0% (inactive)
8,CCSc1nnc2c(n1)OC=Nc1ccc(Br)cc1-2,2% (inactive)
9,CCOC(=O)c1[nH]c(C)c(C(=O)Nc2ccc(Cl)cc2)c1C,0% (inactive)
10,Cc1cc(C)n2nc(SCc3nc4ccccc4[nH]3)nc2n1,6% (inactive)
11,Cc1cc2c(=O)n(CC(=O)N3CCN(c4ccccc4)CC3)cnc2s1,0% (inactive)
12,CCN(CCNC(=O)CS(=O)(=O)Cc1nc(-c2cccc(OC)c2)oc1C)c1ccccc1,0% (inactive)
13,CC(C)C1Cc2c(C#N)c(N)sc(=S)c2CO1 (stereo not given),2% (inactive)
14,CC(=O)c1cccc(NC(=O)CCOc2ccccc2)c1,1% (inactive)
15,NCC(O)COc1ccc2c(c1)OCO2 (stereo not given),0% (inactive)
16,Cc1ccc(NC(=O)CS(=O)CC(=O)NCC2CCCO2)cc1 (stereo not given),0% (inactive)
17,CCOC(=O)Nc1cc(OC)c(OC)cc1Cc1nccc2cc(OC)c(OC)cc12,0% (inactive)
18,Cn1c(=O)cc(OCCCC(=O)N2CCCCC2)c2ccccc21,0% (inactive)
19,COCCNC(=O)CN1CCN(Cc2cccc(Cl)c2)C1=O,0% (inactive)
20,CN1CCc2c(sc3c2c(=O)n(-c2ccccc2)c2nnc(SCc4ccccc4)n32)C1,4% (inactive)
